An excerpt weighted towards active compounds, which were near 4% of everything screened.
Beta apoptosis = beta cell apoptosis inhibition. INS-1E cytokine-induced death, ATP luminescence, 48 h; percent of positive-control rescue, neutral wells zero. 300,000 tested, 0.8% active. protection from apoptosis, % (test concentration not listed);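 active = Every replicate reaches about 75%, or at least half do and their mean reaches it too, limit read from the data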;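 note: 0% = cytokine-treated negative control wells and 100% = positive control rescue; higher means more ATP so stronger rescue from cytokine killing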
Jurkat NFkB inh = lowers PMA/ionomycin-induced NF-kB signal in Jurkat cells; PMA/ionomycin-induced NF-kB luciferase reporter, luminescence; inhibition, % at 4 µM; 330,000 tested, 0.53% active; in the data active = inhibition above about 50%
697 NFkB inh = inhibitors of the PMA/ionomycin-induced NF-kB reporter in 697 B cells. inhibition, % at 4 µM. 330,000 tested, 0.33% active. 697 B-cell NF-kB luciferase reporter, 16 h; in the data active = inhibition above about 35%
Mdm2-MdmX inh = inhibitors of human Mdm2/MdmX interaction; 330,000 tested, 3% active; AID 485346; inhibition, % at 8 µM; O15151+Q00987; SaOS-2 split-luciferase Mdm2/MdmX complementation, luminescence;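 active = inhibition of at least 50% at 8 µM in the primary screen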
Target sequence (O15151 whole entry, looked up): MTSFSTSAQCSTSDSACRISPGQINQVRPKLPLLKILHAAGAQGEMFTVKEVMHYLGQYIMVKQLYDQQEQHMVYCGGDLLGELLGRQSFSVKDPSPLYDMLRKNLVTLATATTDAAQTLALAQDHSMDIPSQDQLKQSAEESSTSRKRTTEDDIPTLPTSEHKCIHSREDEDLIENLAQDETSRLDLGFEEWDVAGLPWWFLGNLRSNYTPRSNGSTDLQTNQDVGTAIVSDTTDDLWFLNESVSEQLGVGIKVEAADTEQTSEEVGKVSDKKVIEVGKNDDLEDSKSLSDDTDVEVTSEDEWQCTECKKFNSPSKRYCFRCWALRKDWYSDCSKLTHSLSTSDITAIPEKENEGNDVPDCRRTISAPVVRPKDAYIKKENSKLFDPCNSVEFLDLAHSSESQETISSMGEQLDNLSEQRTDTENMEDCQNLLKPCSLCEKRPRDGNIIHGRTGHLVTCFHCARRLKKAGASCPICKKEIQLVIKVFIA
Target sequence (Q00987 whole entry, looked up): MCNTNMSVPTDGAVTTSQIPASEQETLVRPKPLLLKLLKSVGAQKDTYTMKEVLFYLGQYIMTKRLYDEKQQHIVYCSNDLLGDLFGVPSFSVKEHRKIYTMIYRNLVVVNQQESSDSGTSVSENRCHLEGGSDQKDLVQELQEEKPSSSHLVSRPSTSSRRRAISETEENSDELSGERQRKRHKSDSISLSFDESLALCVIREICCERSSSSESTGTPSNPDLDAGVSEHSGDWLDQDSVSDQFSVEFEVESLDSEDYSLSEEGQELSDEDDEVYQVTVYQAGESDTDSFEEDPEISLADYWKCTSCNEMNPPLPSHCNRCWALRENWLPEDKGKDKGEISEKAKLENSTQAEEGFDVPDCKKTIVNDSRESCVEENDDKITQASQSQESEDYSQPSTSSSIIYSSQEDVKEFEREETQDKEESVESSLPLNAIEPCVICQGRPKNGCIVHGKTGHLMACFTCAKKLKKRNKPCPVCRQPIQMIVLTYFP
Gli-Sufu antag = blocks Gli-Sufu signaling in a luciferase reporter; Sufu-KO-LIGHT fibroblasts, Gli luciferase reporter luminescence; inhibition, % at 5 µM; 340,000 tested, 0.74% active; AID 588413;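 active = inhibition above about 55%, limit read from the data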;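 note: 0% = DMSO-treated cells and 100% = wells with medium but no cells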
Mdm2-MdmX conf = confirmation of human Mdm2/MdmX interaction inhibitors; Mdm2-MdmX binding, luminescent assay; AID 489028; 10,000 tested, 55% active; inhibition, % at 8 µM; shares compounds with Mdm2-MdmX inh; in the data active = inhibition above about 40%
Full FLuc ctr = full-length luciferase inhibition in Mdm2/MdmX counter-screen | shares compounds with Mdm2-MdmX inh | SaOS-2 full-length luciferase counterscreen, luminescence | inhibition, % at 8 µM | 6,200 tested, 77% active;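 active = mean inhibition at 8 µM reaching about 37%, which flags the compound as non-specific, limit read from the data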;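 note: p53-null SaOS-2 cells with luciferase driven by a doxycycline-inducible promoter; compound on cells about two nights before reading with doxycycline added after day one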
* = called active by the depositor.

How did O=C1C=C(Nc2cccc3cccnc23)c2ccccc2C1=O do in these assays?
Beta apoptosis: -6.0; Jurkat NFkB inh: 24.1; 697 NFkB inh: -0.8; Mdm2-MdmX inh: 63.2*; Gli-Sufu antag: -19.4; Mdm2-MdmX conf: 56.8*; Full FLuc ctr: 70.0*

How did CCCCn1c(NC(=S)Nc2ccccc2)nc2ccccc21 do in these assays?
Beta apoptosis: 50.8; Jurkat NFkB inh: -4.8; 697 NFkB inh: 14.8; Mdm2-MdmX inh: 58.3*; Gli-Sufu antag: -3.7; Mdm2-MdmX conf: 38.8; Full FLuc ctr: 93.7*

How did Cc1cccc(NC(=O)c2nc[nH]c2C(=O)NCCCCNC(=O)c2[nH]cnc2C(=O)Nc2cccc(C)c2)c1 do in these assays?
Beta apoptosis: 15.2; Jurkat NFkB inh: 2.9; 697 NFkB inh: 18.6; Mdm2-MdmX inh: 74.9*; Gli-Sufu antag: 7.2; Mdm2-MdmX conf: 3.7

What do the screens show for `CCOC(=O)c1ccc(NC(=O)c2nc[nH]c2C(=O)N[C@H](C)c2ccccc2)cc1`?
Beta apoptosis: 7.7; Jurkat NFkB inh: 1.5; 697 NFkB inh: 4.3; Mdm2-MdmX inh: 60.1*; Gli-Sufu antag: 0.0; Mdm2-MdmX conf: 17.6

How did Cc1sc2ncnc(N3CCC(C(=O)Nc4ccc(C#N)cc4)CC3)c2c1C do in these assays?
Beta apoptosis: -7.8; Jurkat NFkB inh: 11.4; 697 NFkB inh: -12.8; Mdm2-MdmX inh: 39.3; Gli-Sufu antag: 15.3

What do the screens show for `COc1ccc(CCn2c(SCC(=O)Nc3cc(C)on3)nc3ccccc3c2=O)cc1OC`?
Beta apoptosis: -11.3; Jurkat NFkB inh: -11.6; 697 NFkB inh: 11.1; Mdm2-MdmX inh: 58.8*; Gli-Sufu antag: 18.8; Mdm2-MdmX conf: 24.5

Results for CS(=O)(=O)N1CCN(Cc2ccc([N+](=O)[O-])cc2)CC1 ?
Beta apoptosis: -1.1; Jurkat NFkB inh: -5.2; 697 NFkB inh: 19.6; Mdm2-MdmX inh: 5.5; Gli-Sufu antag: -0.6

How did COc1ccc(C(CNC(=O)c2ccc(S(=O)(=O)N3CC(C)CC(C)C3)cc2)N(C)C)cc1 (centres undefined) do in these assays?
Beta apoptosis: 6.0; Jurkat NFkB inh: 10.8; 697 NFkB inh: 0.9; Mdm2-MdmX inh: 51.4*; Gli-Sufu antag: 4.9; Mdm2-MdmX conf: 17.1

Results for CC(C)(C)NC(=O)C(c1ccc(-c2ccccc2)cc1)N(C[C@H]1CC[C@@H]([C@@H]2CC[C@H](CO)O2)O1)C(=O)c1cccc(Cl)c1 (some centres undefined) ?
697 NFkB inh: 19.9; Mdm2-MdmX inh: 50.1*; Gli-Sufu antag: 1.6; Mdm2-MdmX conf: 10.9

How did COc1cc2c(cc1OC)C(c1ccccc1F)NCC2 (centres undefined) do in these assays?
Beta apoptosis: -2.5; Jurkat NFkB inh: 2.0; 697 NFkB inh: 8.0; Mdm2-MdmX inh: 17.1; Gli-Sufu antag: -5.5

How did CC(=O)n1cc([C@H]2C=C(C(=O)Nc3ccccc3)O[C@@H](OCc3ccc(CO)cc3)C2)c2ccccc21 do in these assays?
Beta apoptosis: 23.4; Jurkat NFkB inh: -8.5; 697 NFkB inh: -17.6; Mdm2-MdmX inh: 73.0*; Gli-Sufu antag: 28.7; Mdm2-MdmX conf: 39.7; Full FLuc ctr: 70.5*

Results for C/C(=N/NC(=O)CNC(=O)c1ccccn1)c1ccccc1 ?
Beta apoptosis: -5.6; Jurkat NFkB inh: -1.8; 697 NFkB inh: 10.5; Mdm2-MdmX inh: 8.7; Gli-Sufu antag: -13.9

What do the screens show for `COc1ccc(NC(=S)N2CCCC2)c(OC)c1`?
Beta apoptosis: -6.3; Jurkat NFkB inh: 2.7; 697 NFkB inh: 7.2; Mdm2-MdmX inh: 7.2; Gli-Sufu antag: -3.1

How did Cc1ccc2nc(N(CCCN(C)C)C(=O)c3ccc4c(c3)CCCC4)sc2c1 do in these assays?
Beta apoptosis: -1.4; Jurkat NFkB inh: 11.3; 697 NFkB inh: -19.3; Mdm2-MdmX inh: 50.6*; Gli-Sufu antag: 11.4; Mdm2-MdmX conf: 23.2

Results for COC(=O)C1=C(C)N(Cc2ccccc2)C(=NCc2ccc(OC)cc2)N[C@H]1c1cccc(F)c1 ?
Beta apoptosis: 4.5; Jurkat NFkB inh: -14.8; 697 NFkB inh: -4.4; Mdm2-MdmX inh: 87.5*; Gli-Sufu antag: -25.8; Mdm2-MdmX conf: 46.7*; Full FLuc ctr: 56.7*

Results for CCN(CC)C(=O)Cn1cc(C(=O)C(=O)NCc2ccco2)c2ccccc21 ?
Beta apoptosis: -7.9; Jurkat NFkB inh: 10.4; 697 NFkB inh: 5.0; Mdm2-MdmX inh: 20.9; Gli-Sufu antag: 8.7

Results for Cc1cccc(/C=C2/Sc3ccc(C(=O)NCCCN4CCOCC4)cc3NC2=O)c1 ?
Beta apoptosis: 5.3; Jurkat NFkB inh: 8.2; 697 NFkB inh: -2.0; Mdm2-MdmX inh: 52.7*; Mdm2-MdmX conf: 1.9

Results for CN(C)CCCn1c(=O)n(CCc2ccccc2)c(=O)c2c3c(sc21)CCCCC3 ?
Jurkat NFkB inh: 10.9; 697 NFkB inh: -16.9; Mdm2-MdmX inh: 77.0*; Gli-Sufu antag: 12.3; Mdm2-MdmX conf: 32.0

Results for CN(c1cccc(NC(=O)c2ccc(Cl)c(S(=O)(=O)N3CCOCC3)c2)c1)S(C)(=O)=O ?
Beta apoptosis: -1.9; Jurkat NFkB inh: -1.9; 697 NFkB inh: 6.6; Mdm2-MdmX inh: 32.0; Gli-Sufu antag: 6.9

Results for COC(=O)c1c(-c2ccc(OC)cc2)oc2ccc(-c3ccc(OC)nc3)cc12 ?
Beta apoptosis: 15.8; Jurkat NFkB inh: 2.3; 697 NFkB inh: -9.6; Mdm2-MdmX inh: 82.0*; Gli-Sufu antag: 0.2; Mdm2-MdmX conf: 57.0*; Full FLuc ctr: 44.6*

What do the screens show for `COc1ccc2cc3c(nc2c1)OCC3`?
Beta apoptosis: -6.5; Jurkat NFkB inh: -18.0; 697 NFkB inh: -7.9; Mdm2-MdmX inh: 1.8; Gli-Sufu antag: -8.6

Results for CCOC(=O)c1c(NC(=O)COc2ccccc2F)sc2c1CC(C)(C)NC2(C)C ?
Jurkat NFkB inh: -9.3; 697 NFkB inh: -10.9; Mdm2-MdmX inh: 83.5*; Gli-Sufu antag: 21.3; Mdm2-MdmX conf: 71.8*; Full FLuc ctr: 63.3*

What do the screens show for `CC(=O)c1ccc(N(CC(=O)NC2CCCC2)C(=O)CNC(=O)c2ccco2)cc1`?
Beta apoptosis: 1.5; Jurkat NFkB inh: -43.2; 697 NFkB inh: -7.4; Mdm2-MdmX inh: 10.1; Gli-Sufu antag: 3.0

Results for CC1CCCN(C(=O)C(=O)Nc2ccc3nc4n(c(=O)c3c2)CCCCC4)C1 (centres undefined) ?
Beta apoptosis: -1.7; Jurkat NFkB inh: -30.9; 697 NFkB inh: -21.0; Mdm2-MdmX inh: -25.8; Gli-Sufu antag: -4.0

What do the screens show for `O=C(Nc1ccccc1)NN(C(=O)CCl)c1ccccc1`?
Beta apoptosis: -41.2; Jurkat NFkB inh: 12.3; 697 NFkB inh: -2.3; Mdm2-MdmX inh: 99.6*; Gli-Sufu antag: 23.1; Mdm2-MdmX conf: 75.7*; Full FLuc ctr: 58.4*

How did Cc1ccc(OCC(O)Cn2c(=N)n(CCN3CCCCC3)c3ccccc32)cc1 (centres undefined) do in these assays?
Beta apoptosis: 28.2; Jurkat NFkB inh: 2.5; 697 NFkB inh: -14.8; Mdm2-MdmX inh: 68.5*; Gli-Sufu antag: 17.0; Mdm2-MdmX conf: 57.9*; Full FLuc ctr: 47.5*

How did COc1cc2c(cc1OC)C(C1C(=O)CC(C)(C)CC1=O)N(C(=O)CCl)CC2 (centres undefined) do in these assays?
Beta apoptosis: 2.3; Jurkat NFkB inh: 10.9; 697 NFkB inh: 21.5; Mdm2-MdmX inh: 3.9; Gli-Sufu antag: -3.9
